Data published in PubChem BioAssay AID1159580 (chemical genetic matrix, 2015).
Hit rate of the full screen: of about 5,500 compounds, about 2,000 (36%) were called active. About 18% were inconclusive and are not listed. Rule as the data show it: active = normalized growth mostly below about 0.91 (no sharp cut-off); inconclusive = no clear call, values can overlap the other calls; inactive = mostly above about 0.92. The list shows a part of the results.

Experiment: chemical genetic growth profiling, strain panel (AID 1159580);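 also: tested at 20 µM; growth read once vehicle control cultures reached saturation at 30 °C; 1 = growth at the plate median or of vehicle wells; lower values mean less growth of the strain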
Settings: S. cerevisiae deletion strains, growth OD

Measured: normalized growth

CCCCCCCCCCCCCC(=O)OC1C(C)C2(O)C(C=C(CO)CC3(O)C(=O)C(C)=CC32)C2C(C)(C)C12OC(C)=O (centres undefined)
inactive: locus YAL013W, strain DEP1, active compounds read low 1 | locus YAL021C, strain ccr4, active compounds read low 0.982 | locus YAL026C, strain drs2, active compounds read low 0.985 | locus YAL030W, strain snc1, active compounds read low 0.991 | locus YBL061C, strain skt5, active compounds read low 0.981 | locus YBR009C, strain hhf1, active compounds read low 0.965 | locus YBR021W, strain FUR4, active compounds read low 0.988 | locus YBR023C, strain chs3, active compounds read low 0.97 | locus YBR171W, strain sec66, active compounds read low 0.981 | locus YBR229C, strain ROT2, active compounds read low 1.02 | locus YBR231C, strain swc5, active compounds read low 0.98 | locus YBR279W, strain paf1, active compounds read low 0.988 | locus YCL011C, strain gbp2, active compounds read low 0.98 | locus YCL016C, strain dcc1, active compounds read low 0.996 | locus YCL029C, strain bik1, active compounds read low 0.996 | locus YCL061C, strain MRC1, active compounds read low 0.987 | locus YCL069W, strain vba3, active compounds read low 0.986 | locus YCR088W, strain abp1, active compounds read low 0.989 | locus YDL005C, strain med2, active compounds read low 0.988 | locus YDL035C, strain GPR1, active compounds read low 1.06 | locus YDL040C, strain nat1, active compounds read low 0.979 | locus YDL074C, strain BRE1, active compounds read low 1.04 | locus YDL101C, strain DUN1, active compounds read low 1.01 | locus YDL134C, strain PPH21, active compounds read low 1.01 | locus YDL185W, strain tfp1, active compounds read low 1.01 | locus YDL192W, strain arf1, active compounds read low 0.997 | locus YDR001C, strain nth1, active compounds read low 0.978 | locus YDR069C, strain doa4, active compounds read low 0.985 | locus YDR101C, strain arx1, active compounds read low 0.996 | locus YDR137W, strain rgp1, active compounds read low 0.97 | locus YDR150W, strain NUM1, active compounds read low 1 | locus YDR159W, strain sac3, active compounds read low 0.969 | locus YDR162C, strain NBP2, active compounds read low 1.03 | locus YDR195W, strain ref2 0.96 | locus YDR297W, strain sur2, active compounds read low 0.985 | locus YDR318W, strain mcm21, active compounds read low 0.985 | locus YDR334W, strain swr1, active compounds read low 0.989 | locus YDR335W, strain msn5, active compounds read low 0.987 | locus YDR388W, active compounds read low 0.99 | locus YDR392W, strain spt3, active compounds read low 0.919 | locus YDR502C, strain sam2, active compounds read low 1 | locus YEL003W, strain gim4, active compounds read low 0.982 | locus YEL037C, strain rad23, active compounds read low 0.978 | locus YEL061C, strain CIN8 (second series), active compounds read low 0.976 | locus YEL061C, strain CIN8, active compounds read low 1.01 | locus YER015W, strain faa2, active compounds read low 0.986 | locus YER016W, strain bim1, active compounds read low 0.98 | locus YER110C, active compounds read low 0.994 | locus YER111C, strain swi4, active compounds read low 0.965 | locus YER155C, strain BEM2 (second series), active compounds read low 0.987 | locus YER155C, strain BEM2, active compounds read low 0.996 | locus YER167W, strain BCK2, active compounds read low 0.988 | locus YFR010W, strain ubp6, active compounds read low 0.977 | locus YGL078C, strain dbp3, active compounds read low 0.99 | locus YGL086W, strain mad1, active compounds read low 0.978 | locus YGL167C, strain pmr1, active compounds read low 0.989 | locus YGL173C, strain kem1, active compounds read low 0.984 | locus YGL227W, strain vid30, active compounds read low 0.979 | locus YGL240W, strain doc1, active compounds read low 0.976 | locus YGL248W, strain PDE1, active compounds read low 1.02 | locus YGL253W, strain hxk2, active compounds read low 0.98 | locus YGR078C, strain PAC10, active compounds read low 1.03 | locus YGR135W, strain pre9, active compounds read low 1.01 | locus YGR229C, strain SMI1, active compounds read low 1.02 | locus YGR252W, strain gcn5, active compounds read low 1.04 | locus YHR013C, strain ard1, active compounds read low 0.934 | locus YHR027C, strain rpn1, active compounds read low 0.994 | locus YHR030C, strain SLT2, active compounds read low 0.995 | locus YHR079C, strain IRE1 (second series), active compounds read low 0.992 | locus YHR094C, strain hxt1, active compounds read low 0.994 | locus YHR129C, strain ARP1, active compounds read low 0.997 | locus YHR142W, strain chs7, active compounds read low 0.952 | locus YHR200W, strain rpn10, active compounds read low 0.989 | locus YIL066C, strain RNR3, active compounds read low 1.01 | locus YIL073C, strain SPO22, active compounds read low 0.986 | locus YIL125W, strain kgd1, active compounds read low 0.991 | locus YIR030C, strain dcg1, active compounds read low 0.994 | locus YJL092W, strain hpr5, active compounds read low 0.984 | locus YJL095W, strain BCK1 (second series), active compounds read low 0.99 | locus YJL095W, strain BCK1, active compounds read low 1 | locus YJL115W, strain asf1, active compounds read low 0.979 | locus YJL129C, strain trk1, active compounds read low 0.962 | locus YJL134W, strain LCB3, active compounds read low 0.992 | locus YJL154C, strain vps35, active compounds read low 0.986 | locus YJL164C, strain tpk1, active compounds read low 1.01 | locus YJL166W, strain qcr8, active compounds read low 0.981 | locus YJL168C, strain set2, active compounds read low 0.993 | locus YJL187C, strain SWE1 (second series), active compounds read low 1.02 | locus YJL187C, strain SWE1, active compounds read low 0.99
